# PubChem BioAssay AID602340 (Broad Institute, 2012)
# Out of some 330,000 compounds screened, about 2,600 (0.79%) were called active.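 The calls were made as follows: active = mean ATP rescue above about 67%, or every replicate alone reaching that limit (limit read from the data, passing the limit was not always enough); inconclusive = no clear call, values can overlap the other calls; inactive = mean under the limit and some replicate under it.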 The entries come from a sample that favours actives as a whole.
# Experiment: protection of differentiated C2C12 cells from simvastatin – single point, plate reader, primary screen (AID 602340);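 also: myotubes were challenged with 10 µM simvastatin during compound exposure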
# Details: C2C12 myotubes + simvastatin, ATP luminescence, 48 h; at 7.49 µM; stronger effect = higher value
row,SMILES,rescue of ATP level
1,Cc1cc(OCc2cc(C(=O)O)oc2C)c2c3c(c(=O)oc2c1)CCCC3,23.5% (inactive)
2,COc1ccccc1CN1CCN(C(=O)Cc2ccccc2)CC1,-9.85% (inactive)
3,COc1cccc(-c2ccc3n(c2=O)C[C@H]2[C@H](CO)[C@@H](C(=O)O)[C@@H]3N2C(=O)c2cnccn2)c1,13.9% (inactive)
4,CCn1cc(CN2CCCC(C(=O)c3cccc(C(F)(F)F)c3)C2)cn1 (stereo not given),-1.69% (inactive)
5,COc1cccc(C(c2nnnn2-c2ccc3c(c2)OCCO3)N2CCC3(CC2)C(=O)NCN3c2ccccc2)c1OC (stereo not given),-28% (inactive)
6,Cc1ccc(C2CN(C)CC2C(=O)c2ccc(F)cc2)cc1 (stereo not given),-5.74% (inactive)
7,COc1ccc(C(=O)CC2C(=O)N(C)C(=O)N(C)C2=O)cc1,-12% (inactive)
8,CCN1CCN(C(=O)Cc2coc3cc(C)cc(C)c23)CC1,104% (active)
9,O=C(O)[C@H]1[C@H](CO)[C@H]2Cn3c(ccc(-c4ccccc4)c3=O)[C@@H]1N2S(=O)(=O)c1ccccc1F,21.2% (inactive)
10,COc1ccc(C(=O)C2CN(C)CC2C(=O)c2ccc(OC)cc2)cc1 (stereo not given),152% (active)
